According to PubChem BioAssay AID624389 (National Center for Advancing Translational Sciences (NCATS), 2012):
The source made the active and inactive calls. Calls follow the shape of the dose curve; as a rule, active = well fitted curve in the direction sought with a large enough effect; inactive = no such curve, though single readings can be large or run the other way.

These compounds were tested against Pyruvate kinase PKM (Homo sapiens) (UniProt P14618) (assay: qHTS for Activators of Human Muscle Isoform 2 Pyruvate Kinase: Extended Characterization Using A Lactate Dehydrogenase (LDH) Assay Probe 2). Details: purified hPK-M2, LDH-coupled NADH fluorescence kinetic.
Text: Human pyruvate kinase muscle 2 (hPK-M2)enzyme was supplied as a highly purified (>95% pure) preparation from Harvard Medical School and a secondary assay was used to evaluate compounds. This assay couples the formation of pyruvate from hPK-M2 using lactate dehydrogenase (LDH) and NADH. The depletion of NADH is followed in a fluorescent-based kinetic assay that follows the formation of pyruvate to lactate, as catalyzed LDH (described by Hannaert et al., 2002)1 Pyruvate kinase substrates, PEP and ADP, were present in the assay at 0.1 mM and 4 mM respectively. In this kinetic assay initial rates were determined by following the fluorescence of NADH depletion. NIH Chemical Genomics Center [NCGC] NIH Molecular Libraries Probe Centers Network [MLPCN] MLPCN Grant: MH085679 Assay Submitter (PI): Matthew G. Vander Heiden, Harvard Medical School
Three uL of substrate mix (final concentration, 50 mM Tris-Cl pH 8.0, 200 mM KCl, 15 mM MgCl2, 0.1 mM PEP, 4.0 mM ADP, and 0.2 mM NADH) was dispensed into black-solid 1536 well plates. 23 nL of compounds were delivered by a pin tool and 1 uL of enzyme mix (final concentrations, 10 nM hPK-M2 and 1 uM of LDH) was added. Plates were immediately placed in ViewLux (Perkin Elmer) and NADH fluorescence was determined at 30 second exposure intervals for between 3 and 6 minutes. Data were normalized to the uninhibited and EC100 activation using known activators such as fructose-bis-phosphate.

Pyruvate kinase PKM (Homo sapiens), sequence (P14618 whole entry, looked up, canonical isoform): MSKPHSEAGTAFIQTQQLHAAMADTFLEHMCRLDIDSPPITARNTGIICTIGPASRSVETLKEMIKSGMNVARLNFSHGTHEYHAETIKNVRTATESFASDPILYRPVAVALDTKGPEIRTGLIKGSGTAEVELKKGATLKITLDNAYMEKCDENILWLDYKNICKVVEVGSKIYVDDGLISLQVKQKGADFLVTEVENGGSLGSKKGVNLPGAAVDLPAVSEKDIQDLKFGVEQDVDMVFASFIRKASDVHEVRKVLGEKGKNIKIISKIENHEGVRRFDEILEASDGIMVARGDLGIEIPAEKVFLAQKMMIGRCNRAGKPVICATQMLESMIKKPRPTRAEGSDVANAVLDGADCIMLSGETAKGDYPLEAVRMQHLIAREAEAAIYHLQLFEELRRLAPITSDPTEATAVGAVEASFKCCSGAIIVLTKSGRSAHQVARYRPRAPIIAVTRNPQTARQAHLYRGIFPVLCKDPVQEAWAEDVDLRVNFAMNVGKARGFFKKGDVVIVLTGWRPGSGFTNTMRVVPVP

Potency, active:
Cc1ccc(NS(=O)(=O)c2ccc3c(c2)CCC(=O)N3)cc1C 0.146 µM, O=S(=O)(c1ccc2c(c1)OCCO2)N1CCN(S(=O)(=O)c2c(F)cccc2F)CC1 0.178 µM, COc1cccc(Cn2ncc3c4sc(S(C)=O)cc4n(C)c3c2=O)c1 (stereo not drawn) 0.41 µM
